Test [1] in a line: NCI Yeast Anticancer Drug Screen. Data for the rad50 strain (AID 155).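 Note: 0% = growth of vehicle-only cultures of the same strain.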 The settings on record: S. cerevisiae rad50 strain growth inhibition, stronger effect = higher value. The gist of the method:
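Inhibition values express reduced yeast growth in compound-treated cultures relative to vehicle-treated controls.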

Test [2] can be described thus: NCI Yeast Anticancer Drug Screen. Data for the mec2-1 strain (AID 157). The settings on record: S. cerevisiae mec2-1 strain, stronger effect = higher value. The method, boiled down: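 Vehicle-treated cultures served as reference for growth inhibition of compound-exposed mec2-1 yeast.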
The nature of test [3]: NCI Yeast Anticancer Drug Screen. Data for the sgs1 mgt1 strain (AID 161).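 Note: 0% = growth of cultures given vehicle only.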 As to conditions: S. cerevisiae sgs1 mgt1 strain, stronger effect = higher value. The method, boiled down: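 Inhibition of yeast growth, normalised to vehicle-treated controls, is reported for a strain bearing genetic alterations in DNA damage repair.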
A short description of test [4]: NCI Yeast Anticancer Drug Screen. Data for the cln2 rad14 strain (AID 165).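 Note: 0% = growth equal to vehicle treated cultures.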 As to conditions: S. cerevisiae cln2 rad14 strain, stronger effect = higher value. The gist of the method: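 Each compound was tested on cln2 rad14 yeast. Inhibition of growth was calculated against vehicle-exposed controls.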
A short description of test [5]: NCI Yeast Anticancer Drug Screen. Data for the bub3 strain (AID 167). As to conditions: S. cerevisiae bub3 mutant strain, stronger effect = higher value. The gist of the method:
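Steps: expose the mutant yeast strain to compound; grow alongside vehicle-treated cultures; measure growth; express inhibition against the vehicle cultures.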

Test [6] is described as follows: NCI Yeast Anticancer Drug Screen. Data for the mlh1 rad18 strain (AID 175). As to conditions: S. cerevisiae mlh1 rad18 strain growth inhibition, stronger effect = higher value. The gist of the method:
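Vehicle-treated cultures served as the reference for growth inhibition in a yeast strain carrying DNA damage repair alterations exposed to each compound.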

The mark [7] stands for this setting: at 5.0 µM (retest, dose inferred, filed as 0.5).
[8] abbreviates: at 50.0 µM (retest, dose inferred, filed as 5.0).

From PubChem BioAssay (NCI) come the findings set out here.

The panel holds about 79,000 compounds, 15% with a hit somewhere; the sample as a whole holds those more often. A number with no mark means an inactive call. The source made the active and inactive calls. Cut-off read from the data, not from the text of the source: active = growth inhibition above about 70%; inactive = the rest.

For the molecule `Cc1ccccc1NC(=O)Cc1csc(N=Nc2c(O)[nH]c3ccccc23)n1`, the growth inhibition in test [1] (setting [7]) was 18%; in test [1] (setting [8]), 17%; in test [1] (at 50.0 µM), -33.6%; in test [2] (setting [7]), 1%; in test [2] (setting [8]), 1%; in test [2] (at 50.0 µM) it was -42.9%. The growth inhibition in test [3] (setting [7]) was 1%; in test [3] (setting [8]) it was -2%; in test [3] (at 50.0 µM), -6.95%; in test [4] (setting [7]), 9%; in test [4] (setting [8]), -6%; in test [4] (at 50.0 µM), -12.1%. In addition, the growth inhibition in test [5] (setting [7]) is 25%; in test [5] (setting [8]), 25%; in test [5] (at 50.0 µM), -11.1%; in test [6] (setting [7]) it was 15%; in test [6] (setting [8]), 17%; in test [6] (at 50.0 µM), -27.7%.
For the molecule `CCCCCCCCCCCc1nnc(N)o1`, the growth inhibition is 28% in test [1] (setting [7]); 91% (active) in test [1] (setting [8]); 96.7% (active) in test [1] (at 50.0 µM); 11% in test [2] (setting [7]); 92% (active) in test [2] (setting [8]); 96.2% (active) in test [2] (at 50.0 µM). Moreover, the growth inhibition in test [3] (setting [7]) is 1%; in test [3] (setting [8]) it was 89% (active); in test [3] (at 50.0 µM), 95.2% (active); in test [4] (setting [7]), 35%; in test [4] (setting [8]), 92% (active); in test [4] (at 50.0 µM), 93.3% (active). The growth inhibition is -10% in test [5] (setting [7]); 99% (active) in test [5] (setting [8]); 95.1% (active) in test [5] (at 50.0 µM); 7% in test [6] (setting [7]); 94% (active) in test [6] (setting [8]); 96.8% (active) in test [6] (at 50.0 µM).
Turning to `Cc1cc2nc(-c3ccccc3[N+](=O)[O-])[nH]c2cc1C`, the growth inhibition in test [1] (setting [7]) was -3%; in test [1] (setting [8]) it was 20%; in test [1] (at 50.0 µM), 21.6%; in test [2] (setting [7]), -7%; in test [2] (setting [8]) it was 7%; in test [2] (at 50.0 µM), -0.15%. Moreover, the growth inhibition was -6% in test [3] (setting [7]); 61% in test [3] (setting [8]); 41.1% in test [3] (at 50.0 µM); -3% in test [4] (setting [7]); -1% in test [4] (setting [8]); -73.7% in test [4] (at 50.0 µM). The growth inhibition in test [5] (setting [7]) is 6%; in test [5] (setting [8]), 55%; in test [5] (at 50.0 µM), 16.3%; in test [6] (setting [7]) it was 2%; in test [6] (setting [8]), 56%; in test [6] (at 50.0 µM) it was 3.2%.
`CN(C)[C@H]1CC[C@H]2[C@@H]3CCC4C[C@@H](NC(=O)NC(Cc5ccccc5)c5nccs5)CC[C@]4(C)[C@H]3CC[C@]12C` (some centres not stated): the growth inhibition in test [1] (setting [7]) is 4%; in test [1] (setting [8]), 4%; in test [1] (at 50.0 µM) it was 67.5%; in test [2] (setting [7]), -16%; in test [2] (setting [8]) it was -16%; in test [2] (at 50.0 µM), 63.9%. Besides, the growth inhibition was -11% in test [3] (setting [7]); -11% in test [3] (setting [8]); 63.5% in test [3] (at 50.0 µM); -16% in test [4] (setting [7]); -16% in test [4] (setting [8]); 47.9% in test [4] (at 50.0 µM). The growth inhibition in test [5] (setting [7]) is -17%; in test [5] (setting [8]) it was -17%; in test [5] (at 50.0 µM), 65.9%; in test [6] (setting [7]), -21%; in test [6] (setting [8]), -21%; in test [6] (at 50.0 µM), 59%.
As for `C=CCOCCC(=O)OCC=C`, the growth inhibition in test [1] (setting [7]) was 0%; in test [1] (setting [8]) it was -2%; in test [1] (at 50.0 µM), 7%; in test [2] (setting [7]) it was 1%; in test [2] (setting [8]) it was 0%; in test [2] (at 50.0 µM) it was 40.4%. Moreover, the growth inhibition in test [3] (setting [7]) is 1%; in test [3] (setting [8]), -1%; in test [3] (at 50.0 µM) it was 15.9%; in test [4] (setting [7]), -1%; in test [4] (setting [8]), 0%; in test [4] (at 50.0 µM), 72.2% (active). Besides, the growth inhibition in test [5] (setting [7]) is -2%; in test [5] (setting [8]), -1%; in test [5] (at 50.0 µM), 67.4%; in test [6] (setting [7]), -1%; in test [6] (setting [8]), -1%; in test [6] (at 50.0 µM), 70.8% (active).
Turning to `CC(C)/C(Cl)=N/OC(=O)Nc1ccc(OC(F)(F)F)cc1`, the growth inhibition was 2% in test [1] (setting [7]); 98% (active) in test [1] (setting [8]); 81% (active) in test [1] (at 50.0 µM); -30% in test [2] (setting [7]); 98% (active) in test [2] (setting [8]); 88.3% (active) in test [2] (at 50.0 µM). Moreover, the growth inhibition is 39% in test [3] (setting [7]); 98% (active) in test [3] (setting [8]); 83.5% (active) in test [3] (at 50.0 µM); -7% in test [4] (setting [7]); 97% (active) in test [4] (setting [8]); 76.2% (active) in test [4] (at 50.0 µM). For the same molecule, the growth inhibition is -27% in test [5] (setting [7]); 98% (active) in test [5] (setting [8]); 85.5% (active) in test [5] (at 50.0 µM); -7% in test [6] (setting [7]); 97% (active) in test [6] (setting [8]); 77.1% (active) in test [6] (at 50.0 µM).
`CCCCCCCCCCOC(=O)c1ccccn1`: the growth inhibition in test [1] (setting [7]) was -6%; in test [1] (setting [8]), 93% (active); in test [1] (at 50.0 µM) it was 34.1%; in test [2] (setting [7]) it was -3%; in test [2] (setting [8]) it was 94% (active); in test [2] (at 50.0 µM) it was 42.7%. Also, the growth inhibition in test [3] (setting [7]) was -3%; in test [3] (setting [8]) it was 60%; in test [3] (at 50.0 µM) it was 37.5%; in test [4] (setting [7]), -3%; in test [4] (setting [8]) it was 75% (active); in test [4] (at 50.0 µM), 17.2%. For the same molecule, the growth inhibition is 0% in test [5] (setting [7]); 80% (active) in test [5] (setting [8]); 43.2% in test [5] (at 50.0 µM); -2% in test [6] (setting [7]); 83% (active) in test [6] (setting [8]); 62.5% in test [6] (at 50.0 µM).
For `O=C1c2ccccc2C(=O)c2sc(Nc3ccc([N+](=O)[O-])cc3)nc21`, the growth inhibition was 89% (active) in test [1] (setting [7]); 98% (active) in test [1] (setting [8]); 60.3% in test [1] (at 50.0 µM); 91% (active) in test [2] (setting [7]); 99% (active) in test [2] (setting [8]); 77.4% (active) in test [2] (at 50.0 µM). The growth inhibition in test [3] (setting [7]) is 99% (active); in test [3] (setting [8]) it was 99% (active); in test [3] (at 50.0 µM), 58.1%; in test [4] (setting [7]) it was 62%; in test [4] (setting [8]), 99% (active); in test [4] (at 50.0 µM) it was 29%. Also, the growth inhibition was 100% (active) in test [5] (setting [7]); 99% (active) in test [5] (setting [8]); 80.7% (active) in test [5] (at 50.0 µM); 90% (active) in test [6] (setting [7]); 99% (active) in test [6] (setting [8]); 84.5% (active) in test [6] (at 50.0 µM).
Regarding `O=S(=O)(c1cc(Br)ccc1O)c1cc(Br)ccc1O`, the growth inhibition in test [1] (setting [7]) was 94% (active); in test [1] (setting [8]), 99% (active); in test [1] (at 50.0 µM), 99.8% (active); in test [2] (setting [7]), 99% (active); in test [2] (setting [8]), 100% (active); in test [2] (at 50.0 µM) it was 99.8% (active). In addition, the growth inhibition in test [3] (setting [7]) was 89% (active); in test [3] (setting [8]) it was 99% (active); in test [3] (at 50.0 µM) it was 99.8% (active); in test [4] (setting [7]) it was 99% (active); in test [4] (setting [8]), 100% (active); in test [4] (at 50.0 µM), 99.5% (active). Also, the growth inhibition in test [5] (setting [7]) was 99% (active); in test [5] (setting [8]), 100% (active); in test [5] (at 50.0 µM), 99.7% (active); in test [6] (setting [7]) it was 98% (active); in test [6] (setting [8]), 99% (active); in test [6] (at 50.0 µM), 99.5% (active).
